Consider 7 compounds from PubChem BioAssay (NCI).

“And” between values parts separate entries of the source, which are not always exact repeats. Equal entries are not always repeated. The panel holds about 83,000 compounds, 20% with a hit somewhere; the sample as a whole holds those more often.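 Single-concentration screen, 48 h exposure, 96-well plates. Endpoint: percent growth. Below 10 = active.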 Values without a mark were called inactive. The source made the active and inactive calls.

Among the test systems are NCI-H23 lung; NCI-H226 lung; NCI-H322M lung; HOP-62 NSCLC; NCI-H460 lung; HOP-92 NSCLC; NCI-H522 lung; A549/ATCC NSCLC; 786-0 renal; COLO 205 colon; DU-145 prostate; K-562 leukemia; MALME-3M melanoma; MDA-MB-231 breast; RXF 393 renal; SF-268 CNS; SF-295 CNS; SF-539 CNS; UACC-257 melanoma; M14 melanoma.
What all share (assay): NCI-60 one-dose screen, 48 h (100 = growth as untreated, 0 = no growth, -100 = all killed)
What all share (conditions): 10 µM unless noted

For the compound `O=C(O)c1ccccc1Cc1ccc(F)c2ccccc12`, the growth in the assay on NCI-H23 lung is 97.5% and 105%; with NCI-H226 lung, 107%; in the assay on NCI-H322M lung, 109% and 112%; in the assay on HOP-62 NSCLC, 94.3% and 109%; in the assay with NCI-H460 lung, 109% and 99.2%; in the assay with HOP-92 NSCLC, 74.6%. For the same compound, the growth with NCI-H522 lung is 94.5% and 89.9%; in the assay on A549/ATCC NSCLC, 101% and 95.3%; with 786-0 renal, 125% and 110%; in the assay with COLO 205 colon, 101% and 121%; in the assay on DU-145 prostate, 90.6% and 116%; in the assay on K-562 leukemia it was 103% and 98.4%. For the same compound, the growth is 102% and 117% with MALME-3M melanoma; 115% and 106% in the assay with MDA-MB-231 breast; 107% and 95.9% in the assay with RXF 393 renal; 102% and 103% in the assay with SF-268 CNS; 71.1% and 103% with SF-295 CNS; 117% and 107% with SF-539 CNS. The growth with UACC-257 melanoma was 107% and 98.8%; in the assay with M14 melanoma, 129% and 102%.

`COc1ccc(-c2cc3cnc4ccccc4c3oc2=O)cc1`: the growth with NCI-H23 lung was 94.4%; in the assay with NCI-H226 lung, 103%; in the assay on NCI-H322M lung, 94.5%; in the assay on HOP-62 NSCLC, 105%; in the assay with NCI-H460 lung it was 104%; in the assay on HOP-92 NSCLC it was 73.5%. Besides, the growth is 97.4% in the assay on NCI-H522 lung; 101% in the assay on A549/ATCC NSCLC; 89% with 786-0 renal; 103% in the assay on COLO 205 colon; 97.8% with DU-145 prostate; 28.1% in the assay with K-562 leukemia. Moreover, the growth in the assay on MALME-3M melanoma is 97%; with MDA-MB-231 breast, 88.2%; in the assay on RXF 393 renal, 86.5%; with SF-268 CNS, 99.7%; with SF-295 CNS it was 96.7%; in the assay with SF-539 CNS it was 102%. In addition, the growth in the assay on UACC-257 melanoma is 96.4%; in the assay with M14 melanoma, 106%.

As for `COc1cc(NS(=O)(=O)C(C)C)cc(-c2cc(-c3ccc(N4CCNCC4)cc3)cnc2N)c1`, the growth was 84.1% with NCI-H23 lung; 61.1% in the assay with NCI-H226 lung; 91% in the assay on NCI-H322M lung; 103% with HOP-62 NSCLC; 97.1% with NCI-H460 lung; 61.8% in the assay with HOP-92 NSCLC. Also, the growth in the assay with NCI-H522 lung was 52.8%; with A549/ATCC NSCLC, 76.9%; in the assay with 786-0 renal it was 45.1%; with COLO 205 colon it was 84.4%; in the assay on DU-145 prostate, 90.8%; with K-562 leukemia, 5.48% (active). Moreover, the growth with MALME-3M melanoma was 79.6%; in the assay with MDA-MB-231 breast it was 89.8%; in the assay on RXF 393 renal it was 41%; in the assay with SF-268 CNS, 70.3%; with SF-295 CNS, 91.7%; in the assay on SF-539 CNS it was 58.3%. Moreover, the growth with UACC-257 melanoma was 91.4%; in the assay on M14 melanoma, 58.6%.

Turning to `O=C1c2cc3c(cc2-c2c1c1ccc(Cl)cc1c(=O)n2CCCn1ccnc1)OCO3`, the growth with NCI-H23 lung is -38.2% (active); with NCI-H226 lung, 1.03% (active); in the assay with NCI-H322M lung, 10.5%; with HOP-62 NSCLC it was 5.44% (active); in the assay on NCI-H460 lung, 2.4% (active); with HOP-92 NSCLC it was -2.88% (active). Also, the growth in the assay on NCI-H522 lung is -26.1% (active); with A549/ATCC NSCLC, 19.6%; in the assay with 786-0 renal, -40.9% (active); in the assay on COLO 205 colon, 14.5%; in the assay on DU-145 prostate it was -42.2% (active); in the assay with K-562 leukemia, 1.87% (active). In addition, the growth in the assay on MALME-3M melanoma was -24.6% (active); with MDA-MB-231 breast, 46.4%; in the assay with RXF 393 renal, -36.7% (active); with SF-268 CNS, 8.11% (active); in the assay on SF-295 CNS it was -10.1% (active); in the assay on SF-539 CNS, -50.3% (active). The figures for the growth with UACC-257 melanoma and in the assay with M14 melanoma were -3.1% (active) and -28.6% (active), respectively.

Take `CS(=O)(=O)Nc1cc(-c2ccc3ncnc(Nc4ccc(F)c(Cl)c4)c3c2)cnc1Cl`: the growth in the assay with NCI-H23 lung was 16.9%; in the assay on NCI-H226 lung, 17.6%; with NCI-H322M lung it was 3.88% (active); with HOP-62 NSCLC, 15.1%; in the assay with NCI-H460 lung, 10.6%; with HOP-92 NSCLC, -23.6% (active). Further, the growth in the assay with NCI-H522 lung is 14%; in the assay with A549/ATCC NSCLC, 1.72% (active); in the assay with 786-0 renal, 7.37% (active); with COLO 205 colon, -57.2% (active); with DU-145 prostate, 16.3%; in the assay with K-562 leukemia, 18.7%. In addition, the growth is -15.5% (active) in the assay with MALME-3M melanoma; 5.12% (active) with MDA-MB-231 breast; -34.2% (active) in the assay on RXF 393 renal; 12.3% with SF-268 CNS; -17.5% (active) in the assay with SF-295 CNS; 6.35% (active) with SF-539 CNS. For the same compound, the growth with UACC-257 melanoma was 4.62% (active); in the assay with M14 melanoma it was 5.92% (active).

As for `C=CCN1C=CC(=O)[C@H](O[Si](C)(C)C(C)(C)C)[C@@H]1/C=C/c1ccccc1`, the growth in the assay with NCI-H23 lung was -71.6% [100 µM] (active); in the assay on NCI-H226 lung, -65.3% [100 µM] (active); in the assay with NCI-H322M lung, -59.2% [100 µM] (active); in the assay with HOP-62 NSCLC, -88.9% [100 µM] (active); with NCI-H460 lung it was -49.3% [100 µM] (active); in the assay on HOP-92 NSCLC, -89.7% [100 µM] (active). For the same compound, the growth in the assay with NCI-H522 lung was -39.1% [100 µM] (active); in the assay with A549/ATCC NSCLC it was -40.4% [100 µM] (active); in the assay on 786-0 renal it was -88.2% [100 µM] (active); in the assay with COLO 205 colon, -64% [100 µM] (active); in the assay with DU-145 prostate, -59.1% [100 µM] (active); with K-562 leukemia, 4.18% [100 µM] (active). In addition, the growth in the assay on MALME-3M melanoma is -57.5% [100 µM] (active); in the assay on MDA-MB-231 breast it was -68.3% [100 µM] (active); in the assay on RXF 393 renal, -45.5% [100 µM] (active); in the assay on SF-268 CNS, -58.2% [100 µM] (active); in the assay with SF-295 CNS, -66.7% [100 µM] (active); in the assay on SF-539 CNS, -82.7% [100 µM] (active). The growth in the assay with UACC-257 melanoma was -75.9% [100 µM] (active); in the assay with M14 melanoma, -78.6% [100 µM] (active).

For `Cc1nn(-c2nc(-c3cc4ccccc4oc3=O)cs2)c(C)c1N=Nc1ccccc1`, the growth in the assay with NCI-H23 lung is 98%; in the assay on NCI-H226 lung, 105%; in the assay with NCI-H322M lung, 97.3%; in the assay with HOP-62 NSCLC it was 102%; with NCI-H460 lung, 108%; with HOP-92 NSCLC, 79.9%. For the same compound, the growth in the assay on NCI-H522 lung is 97.8%; in the assay on A549/ATCC NSCLC, 114%; with 786-0 renal, 104%; in the assay on COLO 205 colon, 114%; in the assay with DU-145 prostate, 90.4%; in the assay on K-562 leukemia it was 93%. Also, the growth in the assay with MALME-3M melanoma is 96.5%; in the assay on MDA-MB-231 breast it was 87.8%; in the assay with RXF 393 renal, 112%; in the assay on SF-268 CNS, 105%; in the assay with SF-295 CNS it was 104%; with SF-539 CNS, 102%. The growth in the assay on UACC-257 melanoma was 103%; in the assay with M14 melanoma, 110%.
